30 molecules from the supplement of paper PMC11060735 can be followed below.

Where a name gives a salt, the structure may show the parent alone. ± gives the standard deviation of the averaged measurements. Over roughly 1,800 compounds, “GFP- (p16Ink4a-) cell count relative to negative-control wells” has its median near 0.99; the lowest 2% begin near 0.5. The entries come from a sample that favours the lowest values as a whole.

The assay concerns mouse p16Ink4a+/- lung fibroblasts (INKBRITE, bleomycin-injured). Kind of assay: GFP- (p16Ink4a-) cell count relative to negative-control wells (fold of vehicle); higher = more p16Ink4a- cells surviving. To be noted: 1 µM; 3 days.
For `C/C(=C\c1csc(C)n1)[C@@H]1C[C@@H]2O[C@@H]2CCC[C@H](C)[C@H](O)[C@@H](C)C(=O)C(C)(C)[C@@H](O)CC(=O)O1` [Epothilone A], the GFP- turned out to be 0.423.
The same measure for `C/C(=C\c1csc(C)n1)[C@@H]1C[C@@H]2O[C@]2(C)CCC[C@H](C)[C@H](O)[C@@H](C)C(=O)C(C)(C)[C@@H](O)CC(=O)O1` [Epothilone B, Patupilone]: 1.03.
As for `CN1[C@@H]2CC[C@H]1C[C@@H](OC(=O)C(CO)c1ccccc1)C2` (stereo not given in full) [Atropine], the figure is 0.843; as for `C1=C2CCCN[C@H]2[C@@H]2C[C@H]1[C@H]1CCCCN1C2` [Aloperine], 0.98.
On to `CC(C)[C@]12O[C@H]1[C@@H]1O[C@]13[C@]1(O[C@H]1C[C@H]1C4=C(CC[C@@]13C)C(=O)OC4)[C@@H]2O` [Triptolide], for which the GFP- came to 0.366.
The same measure for `O=C(O)CNC(=O)c1c(O)c2ccccc2n(Cc2ccccc2)c1=O`: 1.07 ± 0.046.
For `CC(C)NCC(O)c1ccccc1Cl` (stereo not given) [Clorprenaline], the GFP- was 1.02.
For the molecule `Oc1nc2ccc(Cl)cc2c(N[C@@H]2CN3CCC2CC3)c1-c1nc2ccccc2[nH]1`, the GFP- worked out at 0.944.
The same measure for `Cc1ccc(-n2nccn2)c(C(=O)N2CCN(c3nc4cc(Cl)ccc4o3)CC[C@H]2C)c1` [Suvorexant]: 1.13.
Molecule `CCCN1CCO[C@H]2c3cc(O)ccc3OC[C@@H]21` gave a GFP- of 1.04.
As for `CC[C@@H]1[C@@H](C)O[C@@](O)([C@@H](C)[C@H](O)[C@H](C)[C@H]2OC(=O)/C=C/C=C/[C@H](C)[C@H]([C@@H](C)[C@@H](O)[C@H](C)[C@@]3(O)C[C@@H](O[C@H]4C[C@H](O)[C@H](O)[C@H](C)O4)[C@H](CC)[C@@H](C)O3)OC(=O)/C=C/C=C/[C@H]2C)C[C@H]1O[C@H]1C[C@H](O)[C@H](O)[C@H](C)O1` [Elaiophylin], the figure is 0.414; as for `CC(=O)Nc1ccc(OC[C@](C)(O)C(=O)Nc2ccc([N+](=O)[O-])c(C(F)(F)F)c2)cc1` [Andarine], 1.
On to `C=C1C[C@@H]2[C@H](CC[C@]3(C)C(=O)CC[C@@H]23)[C@@]2(C)C=CC(=O)C=C12` [Exemestane], for which the GFP- came out at 1.13.
As for `C[C@H]1CNCCc2ccc(Cl)cc21` [Lorcaserin], the figure is 1.02; as for `CN(C)[C@@H]1C(=O)C(C(N)=O)=C(O)[C@@]2(O)C(O)=C3C(=O)c4c(O)cccc4[C@@](C)(O)[C@H]3C[C@@H]12` [Tetracycline], 1.07; as for `CO[C@H]1CCC(O[C@H]2C[C@H]([C@]3(C)CC[C@]4(C[C@H](O)[C@@H](C)[C@@H]([C@@H](C)/C=C(\C)C(=O)[C@H](C)C[C@H](C)C(=O)O)O4)O3)O[C@]3(O[C@@H]([C@H]4O[C@@](O)(CO)[C@H](C)C[C@@H]4C)C[C@@H]3C)[C@@H]2C)O[C@@H]1C` (stereo not given in full) [Nanchangmycin], 0.412.
Molecule `C[C@H]1CCC/C=C/[C@@H]2C[C@H](O)C[C@H]2[C@H](O)/C=C/C(=O)O1` [Brefeldin A] displayed a GFP- of 0.4.
`COc1ccc(C(=O)N2CCCC2=O)cc1` [Aniracetam] gave a GFP- of 0.968.
As for `O=[N+]([O-])/C=C/c1ccc2c(c1)OCO2`, the figure is 1.03.
As for `Cc1sc2c(c1C)C(c1ccc(Cl)cc1)=N[C@@H](CC(=O)Nc1ccc(O)cc1)c1nnc(C)n1-2`, the figure is 0.844 ± 0.048.
As for `C[C@@H]1[C@H](O)[C@@H](C)/C=C/C=C/CC/C=C/C=C/C=C/C=C/[C@H](O[C@H]2O[C@@H](C)[C@H](O)[C@@H](N)[C@H]2O)C[C@@H]2O[C@](O)(C[C@@H](O)[C@H](O)CC[C@@H](O)C[C@@H](O)C[C@@H](O)CC(=O)O[C@H]1C)C[C@H](O)[C@H]2C(=O)O` [Nystatin (Fungicidin)], the figure is 0.951.
`CCOc1ccccc1-n1c(C(C)N2CCN(C(=O)COc3ccc(Cl)cc3)CC2)nc2ccccc2c1=O` (stereo not given) [Erastin] had a GFP- of 0.31.
As for `CCNC(=O)C[C@@H]1N=C(c2ccc(Cl)cc2)c2cc(OC)ccc2-n2c(C)nnc21`, the figure is 1.04 ± 0.19; as for `CNCC(=O)c1ccc(O)c(O)c1` [Adrenolone Hydrochloride], 1.05.
As for `CN1C(=O)CCS(=O)(=O)C1c1ccc(Cl)cc1` (stereo not given) [Chlomezanone, Chlormezanone], the figure is 1.03.
Regarding `CCN(CC)C(=O)c1ccc(C2=CC3(CCNCC3)Oc3cccc(O)c32)cc1`, the GFP- came to 0.95.
As for `CCc1c(C(=O)C(N)=O)c2c(OCC(=O)O)cccc2n1Cc1ccccc1` [Varespladib], the figure is 1.27; as for `C/C=C(\C)C(=O)N[C@@H](c1ccccc1)[C@@H](O)C(=O)O[C@H]1C[C@@]2(O)[C@@H](OC(=O)c3ccccc3)[C@@H]3[C@]4(OC(C)=O)CO[C@@H]4C[C@H](O)[C@@]3(C)C(=O)[C@H](OC(C)=O)C(=C1C)C2(C)C` [Cephalomannine], 0.683.
The same measure for `C[C@@H]1CC[C@@]2(OC1)O[C@H]1C[C@H]3[C@@H]4CC=C5C[C@@H](O[C@@H]6O[C@H](CO)[C@@H](O[C@@H]7O[C@@H](C)[C@H](O)[C@@H](O)[C@H]7O)[C@H](O)[C@H]6O[C@@H]6O[C@@H](C)[C@H](O)[C@@H](O)[C@H]6O)CC[C@]5(C)[C@H]4CC[C@]3(C)[C@H]1[C@@H]2C` [Dioscin]: 1.03.
As for `CCOC(=O)c1cncn1C(C)c1ccccc1` (stereo not given) [Etomidate], the figure is 1.09.
